The record followed here is PubChem BioAssay AID2673 (National Center for Advancing Translational Sciences (NCATS), 2010).

Results filed as inconclusive are left out. Where a call stands in place of a potency, no number is given. The source made the active and inactive calls. Calls follow the shape of the dose curve; as a rule, active = well fitted activation curve with a large enough effect; inconclusive = small, poorly fitted or top-dose-only effect; inactive = no such curve, though single readings can be large or run the other way.

The test can be described thus: qHTS Multiplex Assay to Identify Dual Action Probes in a Cell Model of Huntington: Cytoprotection confirmation (ATP). The settings on record: PC12 HttQ103 induced, ATP luminescence 40 h; series mostly up to 46.1 µM. An excerpt:
NIH Chemical Genomics Center [NCGC]
NIH Molecular Libraries Probe Production centers Network [MLPCN]
Assay Submitter (PI): Wei Zheng
Huntington's disease is a neurodegenerative disorder caused by a trinucleotide repeat expansion in Exon 1 of the Huntingtin gene. The CAG trinucleotide encodes glutamine and polyglutamine expansions cause cell death in selective areas of the brain. Huntington polyglutamine repeats have the tendency to form aggregates which are observable in later stages of the disease. The exact nature of the aggregates, whether toxic, protective, or insignificant, is unclear.
A stable PC12 cell line containing a gene fusion of Exon 1 of the Huntingtin gene linked to GFP under the control of the inducible ecdysone promoter were used as the cell-based model of Huntington Disease for high throughput screening. Exon 1 of the Huntingtin gene contained an expansion of 103 polyglutamines (Q103) which, when expressed, caused cell death and distinct, bright GFP aggregates. The amount of cell death and the size and intensity of GFP aggregates increased over time and induction level. The cell death were quantified with a measurement of ATP content in the cells. A maximal 40-50% of cell death was observed when the Huntington gene was induced in this cell line.
We optimized this assay in a homogeneous 1536 well format. A quantitative high throughput screen (qHTS) was conducted on the PC12 cells which were induced to express the toxic fusion construct. Small molecules which prevented cell death were identified by using a luminescent ATP quantification method (Perkin Elmer's ATPlite).
PC12 cells stably containing a construct with an ecdysone inducible promoter expressing GFP fused to the exon 1 of HTTQ103 (Huntington protein which containing a 103 ployglutamine expansion) were used.
NCGC Assay Protocol Summary:
Sequence, Parameter, Description
1, Reagent, 5 uL 1500 cells/well 1536 TC treated White clear bottom plate
2, Compound, 23 nL Tebufenozide inducer (100 nM final) to all columns
3, Compound, 23 nL 40 uM to 0.5 nM Libraries
5, Reagent, 5 ul ATPLite cell death assay reagent
6, Detector, 4 sec integration with a Viewlux Luminescent
Media consisted of phenol red free DMEM + 5% equine serum (Hyclone # SH30072.03 ), 5% supplemented Bovine Calf Serum (Hyclone # SH30074.03 ), 1x pen/strep, no G418
On to `Cn1nnnc1Sc1ncnc2scc(-c3ccc(F)cc3)c12`, for which the Potency was 25.1 µM (active).

Turning to `Cn1nnnc1Sc1ncnc2scc(-c3ccc4c(c3)OCO4)c12`, the Potency was 22.4 µM (active).

For `COc1ccc2c(c1)-c1c(ssc1=S)C(C)(C)N2`, the Potency result was “inactive”.

On to `CCOC(=O)c1noc(C)c1C(=O)Nc1cccc(F)c1`, for which the Potency entry was “inactive”.

On to `CC(=O)c1n[nH]nc1NC(=O)c1ccccc1`, for which the Potency entry was “inactive”.

For the compound `Cn1nnnc1Sc1ncnc2scc(-c3ccccc3C(F)(F)F)c12`, the Potency entry is “inactive”.

For `COc1ccc(C(=O)C(CN2CCOCC2)c2ccccc2)cc1` (stereo not given), the Potency entry is “inactive”.

In the case of `O=Nc1c(-c2c(O)[nH]c3ccccc23)[nH]c2ccccc12`, the Potency result was “inactive”.

On to `CC(=O)c1ccccc1-c1csc2ncnc(Sc3nnnn3C)c12`, for which the Potency was 31.6 µM (active).

On to `Cc1cccc(-c2csc3ncnc(Sc4nnnn4C)c23)c1`, for which the Potency was 31.6 µM (active).

Consider `COc1ccc2cc3cc(C(=O)NCc4ccco4)oc3nc2c1`, for which the Potency result was “inactive”.

For `O=C(N/N=C/c1ccc(O)c(O)c1)c1ccc(CSc2cccc3cccnc23)cc1`, the Potency entry was “inactive”.

For `Cc1ccc(-c2csc3ncnc(Sc4nnnn4C)c23)cc1`, the Potency was 35.5 µM (active).

Turning to `CN1C(=O)C2(c3ccccc31)C1CCCC=C1C(C#N)=C(N)C2(C#N)C#N` (stereo not given), the Potency result is “inactive”.

Turning to `Cn1nnnc1Sc1ncnc2scc(-c3cccc(Cl)c3)c12`, the Potency is 14.1 µM (active).

On to `Cc1ccccc1-c1csc2ncnc(Sc3nnnn3C)c12`, for which the Potency entry was “inactive”.

For the compound `CCN(CC)CCNc1ccc(CO)c2sc3ccccc3c(=O)c12`, the Potency result is “inactive”.

For the compound `NC(=O)C1CCN(CCC(=O)Nc2ccc(Br)cc2)CC1`, the Potency result is “inactive”.

`Cn1nnnc1Sc1ncnc2scc(-c3cccc([N+](=O)[O-])c3)c12`: the Potency was 25.1 µM (active).

With `Cn1nnnc1Sc1ncnc2scc(-c3ccccc3)c12`, the Potency is 25.1 µM (active).

Consider `COc1c(F)c(F)c(C(=O)Nc2ccc3oc(-c4ccncc4)nc3c2)c(F)c1F`, for which the Potency entry was “inactive”.

Take `C[C@@H]1CNCCN1S(=O)(=O)c1cccc2cnccc12`: the Potency entry was “inactive”.

As for `C[C@]12CC[C@@H]3c4ccc(OC(=O)c5ccccc5)cc4CC[C@H]3[C@@H]1CC[C@@H]2O`, the Potency entry was “inactive”.

For `Cn1nnnc1Sc1ncnc2scc(-c3cccc(C#N)c3)c12`, the Potency is 12.6 µM (active).

Regarding `Cc1noc(C)c1COC(=O)Cc1ccc(Cl)cc1`, the Potency entry was “inactive”.

On to `Cn1nnnc1Sc1ncnc2scc(-c3ccc(C#N)cc3)c12`, for which the Potency was 10 µM (active).

Take `Cn1nnnc1Sc1ncnc2scc(-c3cc4ccccc4o3)c12`: the Potency entry is “inactive”.

In the case of `NC(=O)c1sc2nc3c(c(-c4cccs4)c2c1N)CCCCC3`, the Potency entry was “inactive”.

As for `COc1ccc(NC(=O)c2sc(SC)nc2N)cc1`, the Potency entry is “inactive”.

Turning to `O=C(c1ccccc1)c1ccc2n1CCC2C(=O)O` (stereo not given), the Potency result is “inactive”.

For the compound `CCOC(=O)c1sc2nc(N3CCOCC3)c3c(c2c1N)CC(C)(C)N(C)C3`, the Potency result is “inactive”.

With `O=C(O)/C=C/C(O)c1ccc(Cl)cc1` (stereo not given), the Potency result was “inactive”.

As for `COc1ccccc1-c1csc2ncnc(Sc3nnnn3C)c12`, the Potency entry is “inactive”.

`Cc1cc(C)nc(Sc2nc(C)nc3c2oc2ccccc23)n1`: the Potency entry is “inactive”.

As to `CC(C)(C)n1nnnc1C(c1ccc2ncccc2c1)N1CCSCC1` (stereo not given), the Potency entry was “inactive”.

For the compound `CCC(=O)OCCCCCCOc1ccc(C(=O)O)cc1`, the Potency entry is “inactive”.

Turning to `Cn1nnnc1Sc1ncnc2scc(-c3cccc(Br)c3)c12`, the Potency entry is “inactive”.

Take `O=C(NCc1ccco1)c1cc2ccc(O)cc2oc1=O`: the Potency result was “inactive”.

As for `O=C(O)c1cc(=O)c2ccc(Cl)cc2[nH]1`, the Potency entry is “inactive”.

Regarding `Cn1nnnc1Sc1ncnc2scc(-c3ccccc3Cl)c12`, the Potency is 31.6 µM (active).
